Test results published in PubChem BioAssay AID1347142 (National Center for Advancing Translational Sciences (NCATS), 2019).
Inconclusive results are not listed. Unmarked numbers belong to inactive results. Active and inactive are the calls of the source. The call rests on the fitted dose curve; in most records, active means well fitted inhibition curve with a large enough effect; inconclusive means small, poorly fitted or top-dose-only effect; inactive means no such curve, though single readings can be large or run the other way.

target: N-terminal Xaa-Pro-Lys N-methyltransferase 1 (Homo sapiens) (UniProt Q9BV86); assay: qHTS Assay for Inhibitors of N-terminal methyltransferase 1 (NTMT1): ThioGlo3 Assay Confirmatory Screen, Round 1.; conditions: NTMT1 SAHH-coupled ThioGlo3 fluorescence, 30 min; series mostly up to 56.8 µM; activity change, negative = inhibition: at the top concentration
Sequence (Q9BV86 whole entry, looked up): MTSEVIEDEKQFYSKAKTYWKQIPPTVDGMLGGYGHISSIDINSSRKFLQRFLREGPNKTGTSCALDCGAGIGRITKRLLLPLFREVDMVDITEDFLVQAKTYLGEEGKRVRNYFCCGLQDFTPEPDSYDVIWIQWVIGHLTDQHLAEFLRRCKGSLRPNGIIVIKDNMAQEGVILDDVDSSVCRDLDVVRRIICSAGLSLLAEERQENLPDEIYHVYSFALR
Excerpt: Assay Submitter (PI): Rong Huang Ph.D, Purdue University, West Lafayette, IN 47907 The N-terminal methytransferase 1 is the first methyltransferase that methylates protein alpha-N-amines and plays an important role in regulating cell mitosis, chromatin interactions and DNA repair. It is observed to be over-expressed in various cancer patient tissues like malignant melanoma and colorectal cancer tissues. Knockdown of NTMT1 in cancer cells causes cell mitotic defects and enhances sensitivity to DNA damaging chemotherapeutics. […] These critical cellular processes in which NTMT1 is implicated, coupled with emerging links to cellular dysfunction, strengthen the inference that NTMT1 is a compelling novel anticancer target. Progress have been made in understanding the molecular properties of NTMT1 and the biological consequences of protein alpha-N-terminal methylation, but there are no specific small molecule probes available for NTMT1 to fully characterize its MTase activity. To address this unmet need, a panel of assay is created and established to enable quantitative high-throughput screening (qHTS) for novel, potent, and selective small molecule NTMT1 inhibitors. Two orthogonal qHTS that use different reagents (ThioGlo vs. MTaseGlo) are developed for primary robotic screening against the NCATS chemical library of more than 400,000 small molecules. Identified inhibitors are reacquired, validated, and further characterized. […] Early Translation Branch (ETB) National Center for Advancing Translational Sciences (NCATS) National Institute of Health (NIH)
Materials: NTMT1 enzyme, substrate SPKRIA, control peptide RCC1-6 is provided by the Huang laboratory. ThioGlo3 Assay: In brief, 125nM NTMT1 enzyme was dispensed into a 1536-well assay plate with Aurora Discovery BioRAPTR Flying Reagent Dispenser (FRD, Beckton-Dickenson). Compounds (at various concentration) or 1uM RCC1-6 (SPKRIA) control were transferred to the assay plate using the Kalypsys 1536-pintool apparatus. After 1 min of room temperature incubation, 1uL of substrate (100uM SAM, 10uM SAHH, 15uM ThioGlo3) was added to the wells bringing the final assay volume to 4uL. Initial (background) fluorescence readout (EX: 340nm, EM: 450nm) was then detected using the PerkinElmer ViewLux microplate imager and a final fluorescence readout was taken after 30 min of room temperature incubation. The data was normalized to the background fluorescence.
Further: nearly all actives have a fitted effect of over 80% in size.
Potency means the concentration at half of the fitted maximal effect.
Wherever activity change, negative = inhibition is given: 0% is about no effect.

| SMILES | activity change, negative = inhibition | Potency |
| --- | --- | --- |
| Nc1nc2c(ncn2[C@@H]2O[C@H](CO)[C@@H](O)[C@@H]2O)c(=O)[nH]1 | 3.06% | – |
| COc1cc2nc(NCCN(C)C)nc(NC3CC3)c2cc1OC | – | 27.1 µM (active) |
| Nc1nc2c(ncn2[C@@H]2O[C@H](CO)[C@@H](O)[C@H]2O)c(=O)[nH]1 | 10.9% | – |
| COc1cc2c(NC3CCN(C(C)C)CC3)nc(N3CCCCC3)nc2cc1OCCCN1CCCCC1 | – | 21.5 µM (active) |
| Cn1cnc2c(ncn2[C@@H]2O[C@H](CO)[C@@H](O)[C@H]2O)c1=N | -5.6% | – |
| [N-]=[N+]=Nc1nc2c(N)ncnc2n1C1OC(CO)C(O)C1O (stereo not given) | – | 21.5 µM (active) |
| COc1cc2c(NC3CCN(C(C)C)CC3)nc(N3CCCN(C)CC3)nc2cc1OCCOCCN1CCCC1 | – | 27.1 µM (active) |
| COc1cc2nc(N3CCCCC3)nc(NC3CCN(Cc4ccccc4)CC3)c2cc1OC | – | 21.5 µM (active) |
| Nc1ncnc2c1nc(Br)n2C1OC(CO)C(O)C1O (stereo not given) | -4.56% | – |
| CCN(CC)CCCOc1cc2nc(N3CCCN(C)CC3)nc(NC3CCN(C)CC3)c2cc1OC | – | 24.1 µM (active) |
| Nc1ncnc2c1ncn2[C@@H]1O[C@H](COP(=O)(O)OP(=O)(O)OP(=O)(O)O)[C@@H](O)[C@H]1O | -14.1% | – |
| Nc1nc(Cl)nc2c1ncn2[C@@H]1O[C@H](CO)C(O)[C@H]1O (stereo not given in full) | -5.53% | – |
| CNCCCOc1cc2nc(N3CCCN(C)CC3)nc(NC3CCN(C)CC3)c2cc1OC | – | 24.1 µM (active) |
| Nc1ncnc2c1ncn2[C@@H]1O[C@H](CO)[C@@H](O)[C@@H]1O | -9.54% | – |
| COc1cc2c(NC3CCN(C(C)C)CC3)nc(N3CCCN(C(C)C)CC3)nc2cc1OCCCN1CCCCC1 | – | 24.1 µM (active) |
| COc1cc2c(NC3CCN(C(C)C)CC3)nc(N3CCCCC3)nc2cc1OCCCN1CCCC1 | – | 30.4 µM (active) |
| COc1cc2c(NC3CCN(C(C)C)CC3)nc(N3CCCCCC3)nc2cc1OCCCN1CCCC1 | – | 21.5 µM (active) |
| COc1cc2nc(N3CCN(C)CC3)nc(NC(C)C)c2cc1OC | – | 21.5 µM (active) |
| Nc1nc(Nc2ccccc2)nc2c1ncn2[C@@H]1O[C@@H](CO)[C@H](O)[C@H]1O | 9.37% | – |
| COc1cc2nc(NC3CCN(C)CC3)nc(N3CCCN(C)CC3)c2cc1OC | – | 24.1 µM (active) |

| SMILES | activity change, negative = inhibition | Potency |
| --- | --- | --- |
| COc1cc2c(NC3CCN(C)CC3)nc(N3CCCN(C)CC3)nc2cc1OCCCC(C)C | – | 24.1 µM (active) |
| COc1cc2nc(NC3CCN(C)CC3)nc(NC3CCN(C)CC3)c2cc1OC | – | 27.1 µM (active) |
| COc1cc2nc(N3CCCN(C)CC3)nc(NC3CCCCC3)c2cc1OC | – | 27.1 µM (active) |
| CC(C)N(C[C@H]1O[C@@H](n2cnc3c(N)ncnc32)[C@H](O)[C@@H]1O)C1CC(CCc2nc3ccc(C(C)(C)C)cc3[nH]2)C1 (stereo not given in full) | -13.7% | – |
| CCCCC#Cc1nc(NC)c2ncn([C@@H]3O[C@@H](CO)[C@H](O)[C@H]3O)c2n1 | 16.7% | – |
| Nc1ncnc2c1ncn2[C@@H]1O[C@H](COP(=O)(O)O)[C@@H](O)[C@@H]1O | 13.1% [at 27.4 µM] | – |
| COc1cc2nc(N3CCN(C(C)=O)CC3)nc(NC3CC3)c2cc1OC | – | 21.5 µM (active) |
| Nc1ncnc2c1ncn2[C@@H]1O[C@H](COP(=O)(O)OP(=O)(O)O)[C@@H](O)[C@H]1O | -3.45% | – |
| OC[C@H]1O[C@@H](n2cnc3c(NC4CCCC4)ncnc32)[C@H](O)C1O (stereo not given in full) | -31.9% | – |
| CSc1nc(N)c2ncn([C@@H]3O[C@H](COP(=O)(O)OP(=O)(O)O)C(O)[C@H]3O)c2n1 (stereo not given in full) | -17.9% | – |
| COc1cc2nc(N3CCCN(C)CC3)nc(NC(C)C)c2cc1OC | – | 24.1 µM (active) |
| Nc1ccnc2c1ncn2[C@@H]1O[C@H](CO)[C@@H](O)[C@H]1O | – | 2.71 µM (active) |
| COc1cc2c(NC3CCN(C(C)C)CC3)nc(N3CCCCCC3)nc2cc1OCCCN1CCCCC1 | – | 24.1 µM (active) |
| Nc1ncnc2c1ncn2[C@H]1O[C@H](CO)[C@@H](O)[C@@H]1O | -3.26% | – |
| Nc1ncnc2c1[nH]c(=O)n2C1OC(CO)C(O)C1O (stereo not given) | -23.3% | – |
| COc1cc2nc(N3CCN(C)CC3)nc(NC3CCCCC3)c2cc1OC | – | 27.1 µM (active) |
| Nc1nc2c([nH]c(=O)n2[C@@H]2O[C@H](CO)[C@@H](O)[C@H]2O)c(=O)[nH]1 | 16.6% [at 6.3 µM] | – |
| Nc1nc(Cl)nc2c1ncn2[C@@H]1O[C@H](COP(=O)(O)OP(=O)(O)OP(=O)(O)O)[C@@H](O)[C@H]1O | -20.5% | – |
| COc1cc2nc(N(C)C)nc(NC3CC3)c2cc1OC | -25.2% | – |
| COc1cc2c(NC3CCN(C)CC3)nc(N3CCCN(C)CC3)nc2cc1OCCCN(C)C | – | 27.1 µM (active) |
